The source of these data is PubChem BioAssay (NCI).

Test [1] in a line: NCI Yeast Anticancer Drug Screen. Data for the rad50 strain (AID 155).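 Also: 0% = growth of vehicle-only cultures of the same strain.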 Conditions: S. cerevisiae rad50 strain growth inhibition, active compounds read high. The procedure, abridged:
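A DNA repair-deficient yeast mutant serves as the test organism; compound-induced growth inhibition is calculated against vehicle-treated cells.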

Test [2] is described as follows: NCI Yeast Anticancer Drug Screen. Data for the mec2-1 strain (AID 157). The following applies: S. cerevisiae mec2-1 strain, active compounds read high. The essentials:
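Growth inhibition is read against vehicle-treated controls after compound exposure of the mec2-1 yeast strain, which is defective in DNA damage repair or cell cycle control.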

The nature of test [3]: NCI Yeast Anticancer Drug Screen. Data for the sgs1 mgt1 strain (AID 161).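 Also: 0% = growth of cultures given vehicle only.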 Conditions: S. cerevisiae sgs1 mgt1 strain, active compounds read high. The essentials:
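Percent growth inhibition was derived by comparing compound-exposed mutant yeast with vehicle-exposed cultures. The strain carries alterations in DNA damage repair.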

Test [4] is described as follows: NCI Yeast Anticancer Drug Screen. Data for the cln2 rad14 strain (AID 165).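 Also: 0% = growth equal to vehicle treated cultures.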 The following applies: S. cerevisiae cln2 rad14 strain, active compounds read high. The essentials: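 Growth inhibition, relative to vehicle-treated controls, is the read-out. The test organism is a yeast strain with defined genetic alterations, cln2 rad14.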
Test [5] is described as follows: NCI Yeast Anticancer Drug Screen. Data for the bub3 strain (AID 167). The following applies: S. cerevisiae bub3 mutant strain, active compounds read high. The essentials:
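Inhibition values come from growth of compound-treated mutant yeast normalised to vehicle-treated controls.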

A short description of test [6]: NCI Yeast Anticancer Drug Screen. Data for the mlh1 rad18 strain (AID 175). The following applies: S. cerevisiae mlh1 rad18 strain growth inhibition, active compounds read high. The essentials: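 Cells of a genetically altered yeast strain, deficient in DNA damage repair, were treated with compound. Their growth was then compared with that of vehicle-treated cultures to give inhibition.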

[7] abbreviates: at 5.0 µM (retest, dose inferred, filed as 0.5).
[8] abbreviates: at 50.0 µM (retest, dose inferred, filed as 5.0).

Compounds without any hit were thinned out: in the full panel of roughly 79,000, 15% have a hit. Unmarked numbers belong to inactive results. The source made the active and inactive calls. Rule as the data show it: active = growth inhibition above about 70%; inactive = the rest.

Turning to `Cc1ccccc1Oc1ccccc1N`, the growth inhibition in test [1] (setting [7]) was 12%; in test [1] (setting [8]) it was 38%; in test [1] (at 50.0 µM), 79.2% (active); in test [2] (setting [7]), -26%; in test [2] (setting [8]), 15%; in test [2] (at 50.0 µM), 65.9%. Also, the growth inhibition in test [3] (setting [7]) is -1%; in test [3] (setting [8]), 1%; in test [3] (at 50.0 µM), 69.8%; in test [4] (setting [7]), 9%; in test [4] (setting [8]), 34%; in test [4] (at 50.0 µM), 78.4% (active). The growth inhibition in test [5] (setting [7]) is -16%; in test [5] (setting [8]), 10%; in test [5] (at 50.0 µM) it was 58.6%; in test [6] (setting [7]), -15%; in test [6] (setting [8]), 39%; in test [6] (at 50.0 µM), 81.8% (active).
In the case of `O=C1OC(CCl)CC12CC(CCl)OC2=O` (configuration not stated), the growth inhibition was 1% in test [1] (setting [7]); 2% in test [1] (setting [8]); 93.7% (active) in test [1] (at 50.0 µM); -4% in test [2] (setting [7]); 3% in test [2] (setting [8]); 89.7% (active) in test [2] (at 50.0 µM). Also, the growth inhibition in test [3] (setting [7]) is -1%; in test [3] (setting [8]), 1%; in test [3] (at 50.0 µM) it was 94% (active); in test [4] (setting [7]) it was -1%; in test [4] (setting [8]), 1%; in test [4] (at 50.0 µM) it was 79.6% (active). The growth inhibition is 0% in test [5] (setting [7]); -3% in test [5] (setting [8]); 96% (active) in test [5] (at 50.0 µM); -3% in test [6] (setting [7]); 0% in test [6] (setting [8]); 95.9% (active) in test [6] (at 50.0 µM).
With `S=c1c2cn[nH]c2nc2scc(-c3ccc(Cl)cc3)n12`, the growth inhibition in test [1] (setting [7]) is 1%; in test [1] (setting [8]), 98% (active); in test [1] (at 50.0 µM), 45.4%; in test [2] (setting [7]), -29%; in test [2] (setting [8]), 97% (active); in test [2] (at 50.0 µM) it was 49.7%. The growth inhibition in test [3] (setting [7]) is -27%; in test [3] (setting [8]) it was 98% (active); in test [3] (at 50.0 µM) it was 65.9%; in test [4] (setting [7]), 24%; in test [4] (setting [8]), 98% (active); in test [4] (at 50.0 µM), 33.9%. Also, the growth inhibition in test [5] (setting [7]) was -4%; in test [5] (setting [8]), 97% (active); in test [5] (at 50.0 µM) it was 49%; in test [6] (setting [7]), 11%; in test [6] (setting [8]), 97% (active); in test [6] (at 50.0 µM), 30.6%.
As to `Cc1ccc(S(=O)(=O)N/N=C/c2oc(-c3cccc([N+](=O)[O-])c3)c(-c3cccc([N+](=O)[O-])c3)c2[N+](=O)[O-])cc1`, the growth inhibition in test [1] (setting [7]) is 56%; in test [1] (setting [8]), 56%; in test [1] (at 50.0 µM), 86.7% (active); in test [2] (setting [7]), 17%; in test [2] (setting [8]), 17%; in test [2] (at 50.0 µM), 92.7% (active). The growth inhibition in test [3] (setting [7]) was 50%; in test [3] (setting [8]), 50%; in test [3] (at 50.0 µM) it was 92.1% (active); in test [4] (setting [7]), 27%; in test [4] (setting [8]), 27%; in test [4] (at 50.0 µM) it was 91.7% (active). Further, the growth inhibition in test [5] (setting [7]) was 31%; in test [5] (setting [8]) it was 31%; in test [5] (at 50.0 µM), 87.9% (active); in test [6] (setting [7]), 57%; in test [6] (setting [8]), 57%; in test [6] (at 50.0 µM), 89.7% (active).
Take `COc1cccc2c1[n+]([O-])c1cccc(O)c1[n+]2[O-]`: the growth inhibition in test [1] (setting [7]) was 98% (active); in test [1] (setting [8]), 99% (active); in test [1] (at 50.0 µM) it was 91.4% (active); in test [2] (setting [7]) it was 99% (active); in test [2] (setting [8]), 100% (active); in test [2] (at 50.0 µM), 90.4% (active). In addition, the growth inhibition in test [3] (setting [7]) is 100% (active); in test [3] (setting [8]), 100% (active); in test [3] (at 50.0 µM), 87.5% (active); in test [4] (setting [7]), 93% (active); in test [4] (setting [8]) it was 99% (active); in test [4] (at 50.0 µM), 88.4% (active). The growth inhibition is 99% (active) in test [5] (setting [7]); 100% (active) in test [5] (setting [8]); 84.2% (active) in test [5] (at 50.0 µM); 97% (active) in test [6] (setting [7]); 99% (active) in test [6] (setting [8]); 91.7% (active) in test [6] (at 50.0 µM).
As to `CCCCC(CCc1ccccc1[N+](=O)[O-])(C(C)=O)C(=O)OCC` (configuration not stated), the growth inhibition was 4% in test [1] (setting [7]); -15% in test [1] (setting [8]); 61% in test [1] (at 50.0 µM); 4% in test [2] (setting [7]); -3% in test [2] (setting [8]); 15.7% in test [2] (at 50.0 µM). Moreover, the growth inhibition was -3% in test [3] (setting [7]); 14% in test [3] (setting [8]); 33.6% in test [3] (at 50.0 µM); 1% in test [4] (setting [7]); -11% in test [4] (setting [8]); -12.2% in test [4] (at 50.0 µM). Besides, the growth inhibition in test [5] (setting [7]) is 15%; in test [5] (setting [8]) it was 38%; in test [5] (at 50.0 µM), 80.5% (active); in test [6] (setting [7]) it was 5%; in test [6] (setting [8]), 3%; in test [6] (at 50.0 µM), 58.8%.
For the molecule `CCCC(O)[C@@]1(CC)CC(C)C(O)(C2(C)C[C@H](C)[C@@H](C(CC)C(=O)C(C)[C@@H](O)[C@H](C)C3OC(O)(C(CC)C(=O)O)[C@@H](C)C(O)C3CC)O2)O1` (some centres not stated), the growth inhibition in test [1] (setting [7]) is -9%; in test [1] (setting [8]) it was -13%; in test [1] (at 50.0 µM), 14.7%; in test [2] (setting [7]) it was -27%; in test [2] (setting [8]), -13%; in test [2] (at 50.0 µM), 23.1%. The growth inhibition is -9% in test [3] (setting [7]); -6% in test [3] (setting [8]); 23.3% in test [3] (at 50.0 µM); 0% in test [4] (setting [7]); 28% in test [4] (setting [8]); 29.3% in test [4] (at 50.0 µM). Also, the growth inhibition in test [5] (setting [7]) is -10%; in test [5] (setting [8]), -14%; in test [5] (at 50.0 µM) it was 25.9%; in test [6] (setting [7]) it was -10%; in test [6] (setting [8]) it was -8%; in test [6] (at 50.0 µM), 85.9% (active).
For `CN(C)C(=S)/N=c1\sn(C)/c(=N\C(=S)N(C)C)n1C`, the growth inhibition in test [1] (setting [7]) was -30%; in test [1] (setting [8]), -14%; in test [1] (at 50.0 µM), -0.5%; in test [2] (setting [7]), -11%; in test [2] (setting [8]), -11%; in test [2] (at 50.0 µM), -5.9%. The growth inhibition in test [3] (setting [7]) is 5%; in test [3] (setting [8]) it was 7%; in test [3] (at 50.0 µM), -5.6%; in test [4] (setting [7]), -27%; in test [4] (setting [8]), -36%; in test [4] (at 50.0 µM), -75.8%. The growth inhibition in test [5] (setting [7]) was -13%; in test [5] (setting [8]), -17%; in test [5] (at 50.0 µM) it was 0.6%; in test [6] (setting [7]), -7%; in test [6] (setting [8]), -8%; in test [6] (at 50.0 µM), 19.8%.
Consider `Brc1ccc(N=Nc2ccc(-c3ccc[cH-]3)cc2)cc1.[Fe+2].c1cc[cH-]c1`, for which the growth inhibition is 3% in test [1] (setting [7]); -3% in test [1] (setting [8]); 16.1% in test [1] (at 50.0 µM); 4% in test [2] (setting [7]); 1% in test [2] (setting [8]); 6.65% in test [2] (at 50.0 µM). Moreover, the growth inhibition in test [3] (setting [7]) was 7%; in test [3] (setting [8]), -14%; in test [3] (at 50.0 µM) it was 6.3%; in test [4] (setting [7]) it was 8%; in test [4] (setting [8]) it was 11%; in test [4] (at 50.0 µM) it was 5.75%. Moreover, the growth inhibition was 6% in test [5] (setting [7]); 9% in test [5] (setting [8]); 45.4% in test [5] (at 50.0 µM); -2% in test [6] (setting [7]); 1% in test [6] (setting [8]); 14.7% in test [6] (at 50.0 µM).
